The source of these data is PubChem BioAssay.

Assay [1] is described as follows: binders of probe aFSTL3 on microarray, primary screen, stem cell growth factor project, biochemical, small-molecule microarray, fluorescence 635/667 (AID 1064).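 Further: measures binding of the biotinylated anti-FSTL3 antibody to printed compounds.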 The conditions noted are these: higher = more signal.
The nature of assay [2]: binders from COS7 lysate, DM2A8 probe, primary screen, torsin A project, cell lysate, small-molecule microarray, fluorescence 635/667 (AID 1065). The conditions noted are these: higher = more signal, COS7 lysate expressing mutant human TOR1A.
Assay [3] in a line: binders of probe aFGF2 on microarray, primary screen, stem cell growth factor project, biochemical, small-molecule microarray, fluorescence 635/667 (AID 1067).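 Further: measures binding of biotinylated aFGF2 protein to printed compounds on slides; z-score merges feature fluorescence and signal-to-noise across triplicate slides.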 Conditions: higher = more signal.
Assay [4] can be described thus: binders of probe aFGF10 on microarray, primary screen, stem cell growth factor project, biochemical, small-molecule microarray, fluorescence 635/667 (AID 1071).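 Further: score merges 667 nm spot intensity and signal to noise from triplicate slides.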 Conditions: higher = more signal.
The target in assay [5] is Neurogenic locus notch homolog protein 2 (Homo sapiens) (UniProt Q04721). Put plainly: Notch2 binders on small-molecule microarrays, primary screen, biochemical, small-molecule microarray, 635 nm fluorescence, stem cell growth factors (AID 1073). Conditions: Notch2 binding, higher = more signal.
For assay [6], the target named is Pro-neuregulin-1, membrane-bound isoform (Homo sapiens) (UniProt Q02297). As to the kind of experiment: NRG1 binders on small-molecule microarrays, primary screen, psychiatric disease protein project, biochemical, small-molecule microarray, fluorescence 635/667 (AID 1075).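 Further: score combines 667 nm spot fluorescence with signal to noise.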 The conditions noted are these: NRG1 binding, 635 nm fluorescence, higher = more signal.
For assay [7], the system named is Neuregulin-1 EGF-like domain. As to the kind of experiment: binders of neuregulin-1 EGF-like domain, primary screen, biochemical, small-molecule microarray, 635 nm fluorescence (AID 1081).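 Further: binding of the protein to compounds printed on small-molecule microarray slides.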 The conditions noted are these: small-molecule microarray binding, higher = more signal.
Assay [8] in a line: FRG1 promoter luciferase signal modulators, primary screen, FRG1 inhibition for FSHD, cell-based, C2C12 myotubes, firefly/Renilla luciferase, luminescence (AID 1084). The conditions noted are these: higher = more signal, called active from +8 up or from −8 down.
Assay [9] can be described thus: binders of probe aFST on microarray, primary screen, stem cell growth factor project, biochemical, small-molecule microarray, fluorescence 635/667 (AID 1086).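 Further: score merges 667 nm fluorescence with signal-to-noise of each printed compound spot.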 Conditions: higher = more signal.
Assay [10] can be described thus: binders of probe aHhip on microarray, primary screen, stem cell growth factor project, biochemical, small-molecule microarray, fluorescence 635/667 (AID 1087).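 Further: score merges spot fluorescence at 667nm with spot signal to noise ratio.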 The conditions noted are these: higher = more signal.
The test system of assay [11] is PRMT1 (protein arginine N-methyltransferase 1). As to the kind of experiment: PRMT1 binders on small-molecule microarrays, primary screen, biochemical, small-molecule microarray, 635 nm fluorescence (AID 1088).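 Further: binding of Prmt1 protein to compounds spotted on small-molecule microarray slides.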 The conditions noted are these: small-molecule microarray binding, higher = more signal.
Assay [12] in a line: yeast growth modulation, basal conditions, primary screen, YJM789 clinical isolate, OD600, 24 h (AID 1089).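 Further: growth of clinical yeast isolate S. cerevisiae YJM 789 seeded 1000 cells per well; test concentration not given here.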 Conditions: S. cerevisiae YJM789 growth, higher = more signal, called active from +8 up or from −8 down.
The nature of assay [13]: fission yeast growth modulation, primary screen, strain 972, OD600, 24 h, no modulator (AID 1090).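 Further: basal condition with compound alone and no growth modifier present; test concentration not given here.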 The conditions noted are these: S. pombe 972 growth, higher = more signal, called active from +8 up or from −8 down.
Assay [14] in a line: S. cerevisiae growth modulation with rapamycin, primary screen, strain BY4716, OD600, 96 h (AID 1091). Further: test concentration not given here. The conditions noted are these: higher = more signal, called active from +8 up or from −8 down.
Assay [15] deals with Torsin-1A-interacting protein 2 (Homo sapiens) (UniProt Q8NFQ8). Put plainly: LULL1 binders on small-molecule microarray, primary screen, cell lysate, human LULL1 lysate, 635/667 nm fluorescence (AID 1092).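 Further: probe is lysate of COS7 cells overexpressing human LULL1; score merges per-feature 667 nm fluorescence with signal-to-noise.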 Conditions: hLULL1 lysate binding, 635 nm fluorescence, higher = more signal.
Assay [16] can be described thus: E. coli growth modulation, two-sided OD650, primary screen, E. coli filamentation project, strain DRC41, 24 h (AID 1093).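 Further: MC1000 strain lacking acrAB efflux and sulA so SOS filamentation is blocked; test concentration not given here.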 The conditions noted are these: OD650, 24 h, higher = more signal, called active from +8 up or from −8 down.
The nature of assay [17]: small-molecule microarray binders of probe aLefty2, primary screen, biochemical, biotinylated probe, 635/667 nm fluorescence (AID 1094).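 Further: score merges spot fluorescence near 667 nm with spot signal-to-noise ratio.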 Conditions: higher = more signal.
In assay [18] the test system is Noggin (protein binding on small-molecule microarray). As to the kind of experiment: Noggin binders on small-molecule microarray, primary screen, biochemical, 635/667 nm fluorescence (AID 1095).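 Further: score merges 667 nm feature fluorescence with signal to noise over triplicate slides.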 Conditions: 635 nm fluorescence, higher = more signal.
Assay [19] has as its target Neurogenic locus notch homolog protein 3 (Homo sapiens) (UniProt Q9UM47). As to the kind of experiment: NOTCH3 binders on small-molecule microarray, primary screen, biochemical, 635/667 nm fluorescence (AID 1096). The conditions noted are these: NOTCH3 binding, 635 nm fluorescence, higher = more signal.
Assay [20] can be described thus: small-molecule microarray binders of probe aEGFR, primary screen, biochemical, biotinylated probe, 635/667 nm fluorescence (AID 1097).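 Further: probe is a biotinylated anti-EGFR antibody binding compounds printed on slides; score combines fluorescence near 667 nm and signal to noise of each spot.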 Conditions: higher = more signal.

The source made the active and inactive calls.

Chain of Torsin-1A-interacting protein 2 (Homo sapiens) (Q8NFQ8 whole entry, looked up): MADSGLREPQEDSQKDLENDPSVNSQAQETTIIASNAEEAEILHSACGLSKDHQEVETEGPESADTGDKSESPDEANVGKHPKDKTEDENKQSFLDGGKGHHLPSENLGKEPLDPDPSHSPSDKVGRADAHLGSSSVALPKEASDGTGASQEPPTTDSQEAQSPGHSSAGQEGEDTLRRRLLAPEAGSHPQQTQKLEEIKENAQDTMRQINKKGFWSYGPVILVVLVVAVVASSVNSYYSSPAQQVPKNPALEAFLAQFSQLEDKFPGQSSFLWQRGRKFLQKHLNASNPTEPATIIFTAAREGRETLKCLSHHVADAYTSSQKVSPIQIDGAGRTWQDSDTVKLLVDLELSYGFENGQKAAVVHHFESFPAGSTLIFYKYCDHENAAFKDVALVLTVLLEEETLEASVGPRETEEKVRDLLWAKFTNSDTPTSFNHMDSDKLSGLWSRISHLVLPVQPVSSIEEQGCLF
Chain of Neurogenic locus notch homolog protein 3 (Homo sapiens) (Q9UM47 whole entry, looked up): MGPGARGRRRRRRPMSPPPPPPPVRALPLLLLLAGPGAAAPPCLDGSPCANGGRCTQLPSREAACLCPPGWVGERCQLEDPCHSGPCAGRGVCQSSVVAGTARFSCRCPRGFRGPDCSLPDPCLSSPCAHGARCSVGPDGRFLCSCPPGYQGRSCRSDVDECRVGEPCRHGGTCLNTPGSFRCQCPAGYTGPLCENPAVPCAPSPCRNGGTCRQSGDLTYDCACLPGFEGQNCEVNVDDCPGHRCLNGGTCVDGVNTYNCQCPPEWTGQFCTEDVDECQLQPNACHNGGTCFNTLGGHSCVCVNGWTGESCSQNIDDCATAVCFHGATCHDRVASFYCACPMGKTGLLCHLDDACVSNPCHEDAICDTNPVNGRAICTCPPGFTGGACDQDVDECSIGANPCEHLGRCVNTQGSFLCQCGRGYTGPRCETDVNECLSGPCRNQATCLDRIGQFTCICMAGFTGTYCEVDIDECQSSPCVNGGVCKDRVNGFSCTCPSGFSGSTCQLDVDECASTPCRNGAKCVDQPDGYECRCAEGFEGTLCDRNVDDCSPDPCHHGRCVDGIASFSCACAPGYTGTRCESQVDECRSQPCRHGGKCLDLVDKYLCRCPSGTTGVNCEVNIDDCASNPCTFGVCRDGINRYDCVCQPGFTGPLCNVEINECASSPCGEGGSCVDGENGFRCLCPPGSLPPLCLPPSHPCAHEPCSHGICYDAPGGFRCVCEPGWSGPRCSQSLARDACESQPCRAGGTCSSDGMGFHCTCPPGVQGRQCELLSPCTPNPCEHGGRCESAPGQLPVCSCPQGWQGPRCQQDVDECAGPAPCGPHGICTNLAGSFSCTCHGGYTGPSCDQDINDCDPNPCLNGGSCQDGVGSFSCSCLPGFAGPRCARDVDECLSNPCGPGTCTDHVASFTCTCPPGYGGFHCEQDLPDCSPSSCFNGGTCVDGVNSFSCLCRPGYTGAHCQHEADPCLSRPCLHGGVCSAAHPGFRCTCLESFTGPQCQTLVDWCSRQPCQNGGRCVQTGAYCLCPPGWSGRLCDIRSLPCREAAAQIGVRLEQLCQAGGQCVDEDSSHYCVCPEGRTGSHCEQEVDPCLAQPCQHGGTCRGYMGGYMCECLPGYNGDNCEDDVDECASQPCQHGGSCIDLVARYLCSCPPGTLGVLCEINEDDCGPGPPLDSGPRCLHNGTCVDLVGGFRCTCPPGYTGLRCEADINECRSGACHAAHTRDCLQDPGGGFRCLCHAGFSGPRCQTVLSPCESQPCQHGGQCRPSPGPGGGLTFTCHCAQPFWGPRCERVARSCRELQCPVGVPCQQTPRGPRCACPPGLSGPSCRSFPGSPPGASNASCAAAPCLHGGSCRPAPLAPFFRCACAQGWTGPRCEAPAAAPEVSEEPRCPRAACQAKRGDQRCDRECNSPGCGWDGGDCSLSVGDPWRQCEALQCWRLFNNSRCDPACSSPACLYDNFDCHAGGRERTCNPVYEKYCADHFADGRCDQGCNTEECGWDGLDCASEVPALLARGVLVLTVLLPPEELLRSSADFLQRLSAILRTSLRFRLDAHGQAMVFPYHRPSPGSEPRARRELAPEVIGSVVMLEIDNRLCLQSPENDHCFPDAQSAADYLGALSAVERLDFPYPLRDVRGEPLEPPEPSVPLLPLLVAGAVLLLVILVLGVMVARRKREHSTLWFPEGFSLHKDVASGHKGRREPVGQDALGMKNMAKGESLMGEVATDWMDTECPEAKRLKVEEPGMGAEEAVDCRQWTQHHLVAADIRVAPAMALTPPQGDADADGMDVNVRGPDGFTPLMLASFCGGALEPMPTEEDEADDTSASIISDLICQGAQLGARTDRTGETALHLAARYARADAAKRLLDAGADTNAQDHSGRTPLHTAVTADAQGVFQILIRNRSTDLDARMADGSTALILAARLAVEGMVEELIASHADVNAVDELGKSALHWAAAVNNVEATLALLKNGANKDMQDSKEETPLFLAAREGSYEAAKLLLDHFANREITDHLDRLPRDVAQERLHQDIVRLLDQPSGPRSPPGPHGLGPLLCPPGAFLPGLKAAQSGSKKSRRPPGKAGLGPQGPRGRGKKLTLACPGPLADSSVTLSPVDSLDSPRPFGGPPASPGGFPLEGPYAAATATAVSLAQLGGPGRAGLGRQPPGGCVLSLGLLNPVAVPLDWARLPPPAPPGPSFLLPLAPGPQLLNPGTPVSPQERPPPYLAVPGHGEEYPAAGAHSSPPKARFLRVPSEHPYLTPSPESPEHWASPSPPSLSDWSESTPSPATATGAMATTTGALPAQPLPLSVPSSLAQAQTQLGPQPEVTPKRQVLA
Chain of Pro-neuregulin-1, membrane-bound isoform (Homo sapiens) (Q02297 whole entry, looked up, the tested form may be a part, canonical isoform): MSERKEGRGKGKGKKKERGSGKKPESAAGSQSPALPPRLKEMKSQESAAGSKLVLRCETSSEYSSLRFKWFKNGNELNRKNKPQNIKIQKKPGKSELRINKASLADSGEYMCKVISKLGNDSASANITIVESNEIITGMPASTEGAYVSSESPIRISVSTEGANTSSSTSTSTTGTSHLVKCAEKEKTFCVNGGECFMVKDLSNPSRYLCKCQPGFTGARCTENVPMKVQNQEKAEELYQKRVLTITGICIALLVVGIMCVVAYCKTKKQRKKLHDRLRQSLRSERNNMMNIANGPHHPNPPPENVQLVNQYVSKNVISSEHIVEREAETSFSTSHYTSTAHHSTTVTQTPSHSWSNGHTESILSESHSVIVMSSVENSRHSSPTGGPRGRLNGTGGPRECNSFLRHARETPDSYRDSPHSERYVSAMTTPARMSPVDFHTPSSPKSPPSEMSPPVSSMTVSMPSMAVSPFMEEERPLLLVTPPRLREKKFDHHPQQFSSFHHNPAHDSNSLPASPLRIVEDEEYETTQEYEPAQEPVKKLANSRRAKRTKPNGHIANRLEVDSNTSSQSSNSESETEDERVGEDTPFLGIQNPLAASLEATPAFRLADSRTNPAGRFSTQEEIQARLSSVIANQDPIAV

For the compound `NCCCCCNC(=O)[C@H]1C[C@H]2C(=O)NCC(=O)N2[C@H]1c1ccc(O)cc1`, the composite z-score in [1] is -0.136; in assay [2] it was 2.22; in assay [3] it was -0.113; in assay [4] it was 0.847; in [5] it was 0.775; in assay [6], 1.3. Moreover, the composite z-score was 1.22 in assay [7]; 0.106 in assay [9]; 0.154 in assay [10]; 1.55 in [11]; 2.16 in assay [15]; -0.0424 in assay [17]. The figures for the composite z-score in [18], in assay [19] and in [20] were 1.86, 0.906 and 0.186, respectively. The z-score in assay [8] is 1.51 (inactive); in assay [12], 0.535 (inactive); in [13], -1.08 (inactive); in assay [14], 1.11 (inactive); in [16], 1.1 (inactive).

Turning to `C/C=C/[C@@H](CCn1cc(CCO[Si](C(C)C)(C(C)C)C(C)C)nn1)[Si](C)(C)c1ccc(OC)cc1`, the composite z-score was 0.502 in [1]; -0.416 in [2]; -0.271 in assay [3]; -2.29 in assay [4]; -2.88 in assay [5]; -0.774 in [6]. Further, the composite z-score in assay [7] was -0.48; in assay [9], -0.986; in assay [10], -0.413; in [11], -0.551; in assay [15] it was -0.356; in assay [17], -0.275. Further, the composite z-score in [18] is -1.15; in assay [19], -3.03; in assay [20] it was -0.406. The z-score in assay [8] is -1.33 (inactive); in assay [12], -3.08 (inactive); in assay [13] it was -2.88 (inactive); in assay [14], -1.94 (inactive); in [16], -0.715 (inactive).

As for `COc1ccc([Si](C)(C)[C@H]2[C@H](CC(=O)N(CCO)Cc3ccccc3)O[C@@]3(C(=O)N(Cc4cccc(N5C(=O)COc6ccccc65)c4)c4ccccc43)[C@@H]2C)cc1`, the composite z-score in [1] is 1.54; in [2] it was 0.347; in [3], -0.106; in assay [4], 0.585; in assay [5] it was 0.703; in assay [6] it was 1.11. Moreover, the composite z-score in assay [7] is 1.27; in [9], -0.103; in assay [10] it was 0.245; in [11], 1.44; in assay [15] it was 2.13; in assay [17], -0.0846. Moreover, the values for the composite z-score in assay [18], in [19] and in assay [20] were 0.97, 0.496 and 0.0927, respectively. In addition, the z-score is -1.84 (inactive) in [8]; 2.21 (inactive) in assay [12]; 0.272 (inactive) in assay [13]; 3.48 (inactive) in [14]; 2.09 (inactive) in assay [16].

With `CC(C)[C@@H](C(=O)O)n1cc(-c2ccccn2)nn1`, the composite z-score is 0.22 in assay [1]; 0.424 in assay [2]; -0.378 in assay [3]; 0.458 in assay [4]; 0.537 in assay [5]; 0.419 in assay [6]. For the same compound, the composite z-score in [7] was 0.961; in assay [9] it was 0.659; in assay [10], 0.0274; in assay [11], 0.575; in assay [15] it was 0.88; in [17] it was -0.378. The composite z-score is 0.332 in assay [18], 0.309 in assay [19] and -0.0508 in assay [20]. The z-score in [8] was 0.0328 (inactive); in assay [12], 0.0655 (inactive); in assay [13] it was -0.477 (inactive); in [14], -0.353 (inactive); in assay [16], 1.99 (inactive).

`C[N+](C)(C)CCCC[C@@H]1NC(=O)[C@@H]2C[C@H](C(=O)NCCCCCNC(=O)CS)[C@H](c3ccc(O)cc3)N2C1=O`: the composite z-score in assay [1] was 0.152; in [2] it was 0.338; in [3], -0.14; in assay [4] it was -1.01; in assay [5], -1.26; in assay [6] it was 1.94. Besides, the composite z-score in assay [7] was 1.23; in assay [9] it was -0.288; in assay [10], 0.0274; in assay [11], 1.08; in [15], 2.1; in assay [17] it was -0.188. Besides, the composite z-score was 1.39 in [18], 0.322 in assay [19] and -0.149 in assay [20]. For the same compound, the z-score was 1.26 (inactive) in [8]; -1.44 (inactive) in [12]; -1.73 (inactive) in [13]; -0.905 (inactive) in [14]; 1.39 (inactive) in assay [16].
